# Experimental data taken from PubChem BioAssay (EPA / NIEHS).
# More than one record can exist for a structure, and the calls need not agree. Calls of active or inactive are those of the source. How the source made its calls: active means hit-call score of the fitted dose curve at least 0.9, where 1 is the maximum; inactive means score below 0.9.
# Read-out: Tumor necrosis factor receptor 1 (TNFRSF1A), TNFRSF1A (gene 7132)
# Test: LTEA_HepaRG_TNFRSF1A: Life Technologies and Expression Analysis (LTEA) Assay for Tumor necrosis factor receptor 1 (TNFRSF1A) using HepaRG (AID 2283535)
# Conditions: mRNA level, 48 h; actives raise or lower the signal
# Method: LTEA_HepaRG is a cell based, multiplexed-readout assay that uses HepaRG, a human liver cell line, with measurements taken at 48 hours after chemical dosing on a 96-well plate.LTEA_HepaRG_TNFRSF1A is one of 102 assay component(s) measured in the LTEA HepaRG cell culture assay. It is a marker of Cell proliferation, survival, death.Data from the assay component LTEA_HepaRG_TNFRSF1A was analyzed into 1 endpoint. This assay endpoint, LTEA_HepaRG_TNFRSF1A, was analyzed with bidirectional fitting relative to DMSO as the negative control and baseline of activity. Using a type of inducible reporter, measures of mRNA induction for gain or loss-of-signal activity can be used to understand regulation of transcription factor activity. To generalize the intended target to other relatable targets, this assay endpoint is annotated to the cytokine receptor intended target family, where the subfamily is TNF receptor.
# A total of 1060 chemcials from the ToxCast library were tested in eight-point concentration-response experiments. Cell culture and cytotoxicity assays were conducted at Thermo Fisher Scientific's Custom Services facility (Madison, WI). A single lot of human HepaRG cells (Thermo Fisher Scientific, Frederick, MD) was used for the cell culture experiments. 96-well format collagen type I coated plates of human HepaRG cells were prepared using established methods. Briefly, cryopreserved HepaRG cells were thawed, plated at a density of approximately 100,000 cells/well in HepaRG Thaw, Plate, and General Purpose media (HPRG770, Thermo Fisher Scientific), and incubated for 48 hours. 0.5% DMSO was selected as vehicle control to balance the requisite need of DMSO in HepaRG cultures to maintain differentiation (for example, baseline metabolism, proportions of hepatocytes vs. cholangiocytes), while enabling further hepatic receptor pathway activation (for example, PXR and CAR) in response to chemical exposure. 48 hours after plating, the culture medium was replaced with HepaRG Serum-Free Incudtion Media. Cells were exposed to each test chemical in duplicate and maintained in CO2 incubators for another 48 hours. Chemical plates were thawed to room temperature and 200x concentrations of treatment groups were prepared. 8-point conentration-reponse curves were made with the highest exposure at 100 uM, followed by half-log dilutions, all in 0.5% DMSO. Each test plate contained variouse controls, induction positive controls (1mM phenobarbital), cytotoxicity positive controls ([…] aflatoxin B1), vehicle controls (0.5% DMSO), and total lysis controls (0.5% DMSO). Cell morphology images were taken using an Essen IncuCyte FLR automated microscope, with six 96-well plates imaged in about 24 minutes. Images were captured and exported and JPEG files. Spent culture media was transfered to black-well plates for the LDH assay, and remaining media was sorted at -80 C for later use. Cells were treated with RLT buffer and frozen until shipped for gene expression analysis. Total RNA was isolated from the cell suspension in 75 uL of Buffer RLT (Qiagen, Germantown, MD 20874) by Quintiles/Expression Analysis (Durham, NC) using a custom isolation procedure. Total RNA from each plate well was transferred to a preamplification plate. Fluidigm's 96.96 Dynamic ArrayTM (Fluidigm, Amsterdam, the Netherlands) technology was used for gene expression analyses by quantitative reverse transcription polymerase chain reaction (qRT-PCR, performed by Quintiles/Expression Analysis, Durham, NC)89. Standard TaqManTM Assays (Applied Biosystems/ThermoFisher Scientific, Foster City, CA) were used to assess the expression of 93 genes selected based on their selectivity and sensitivity to important hepatic receptors known to be modulated by environmental chemicals; importance in human hepatocyte functionality; and hepatotoxicity. […]
SMILES,outcome,AC50
CN(C)C(=S)SSC(=S)N(C)C,inactive,
CNC(=S)S,inactive,
OC(c1ccc(Cl)cc1)(c1cncnc1)c1ccccc1Cl (stereo not given),inactive,
O=C(O)c1nc(Cl)ccc1Cl,inactive,
CCOC(=O)CC(SP(=S)(OC)OC)C(=O)OCC (stereo not given),inactive,
CCCC1COC(Cn2cncn2)(c2ccc(Cl)cc2Cl)O1 (stereo not given),inactive,
CCCN(CCC)c1c([N+](=O)[O-])cc(S(N)(=O)=O)cc1[N+](=O)[O-],inactive,82.1 µM (active)
CCOC(=O)C(Cl)Cc1cc(-n2nc(C)n(C(F)F)c2=O)c(F)cc1Cl (stereo not given),inactive,
CCNc1nc(Cl)nc(NCC)n1,inactive,
CCCCNC(=O)OCC#CI,inactive,
COC(=O)C(C)Oc1ccc(Oc2ccc(Cl)cc2Cl)cc1 (stereo not given),inactive,
C#CCOS(=O)OC1CCCCC1Oc1ccc(C(C)(C)C)cc1 (stereo not given),,26.1 µM (active)
CCCCOC(=O)c1ccccc1C(=O)OCCCC,inactive,
CC(C)(C)c1ccc(CSc2cnn(C(C)(C)C)c(=O)c2Cl)cc1,inactive,
O=C(Nc1ccccc1)Nc1ccnc(Cl)c1,,96.7 µM (active)
CON(C)C(=O)Nc1ccc(Cl)c(Cl)c1,inactive,
Cc1c(F)c(F)c(COC(=O)C2C(/C=C(\Cl)C(F)(F)F)C2(C)C)c(F)c1F (stereo not given),inactive,
COC(=O)c1ccccc1C(=O)OC,inactive,
O=C(O)COc1nc(Cl)c(Cl)cc1Cl,inactive,
Fc1ccc(Oc2ccnc3cc(Cl)cc(Cl)c23)cc1,inactive,

SMILES,outcome,AC50
N#Cc1nn(-c2c(Cl)cc(C(F)(F)F)cc2Cl)c(N)c1S(=O)C(F)(F)F (stereo not given),inactive,
CCCCNC(=O)n1c(NC(=O)OC)nc2ccccc21,inactive,
CNC(=O)ON=CC(C)(C)SC,inactive,
COC(=O)C=C(C)OP(=O)(OC)OC,inactive,
CCOc1cc(Oc2ccc(C(F)(F)F)cc2Cl)ccc1[N+](=O)[O-],inactive,
CCNc1nc(Cl)nc(NC(C)C)n1,inactive,
CCc1nn(C)c(C(=O)NCc2ccc(C(C)(C)C)cc2)c1Cl,,27.4 µM (active)
CC(Oc1ccc(Cl)cc1Cl)C(=O)O (stereo not given),inactive,
CC1=C(C(=O)Nc2ccccc2)SCCO1,inactive,
COc1cnc(OC)n2nc(NS(=O)(=O)c3c(OCC(F)F)cccc3C(F)(F)F)nc12,inactive,
Cc1ccc(-c2c(Cl)nc(C#N)n2S(=O)(=O)N(C)C)cc1,,34.9 µM (active)
C=CCC1=C(C)[C@@H](OC(=O)[C@@H]2[C@@H](C=C(C)C)C2(C)C)CC1=O,inactive,
CO/C=C(/C(=O)OC)c1ccccc1Oc1cc(Oc2ccccc2C#N)ncn1,inactive,
CS/C(C)=N/OC(=O)N(C)SN(C)C(=O)O/N=C(\C)SC,inactive,
CC(C)C1(C)N=C(c2nc3ccccc3cc2C(=O)O)NC1=O (stereo not given),inactive,
C=CCC1=C(C)C(OC(=O)C2C(C=C(C)C)C2(C)C)CC1=O (stereo not given),inactive,
N#CC(CCc1ccc(Cl)cc1)(Cn1cncn1)c1ccccc1 (stereo not given),inactive,
COP(N)(=O)SC (stereo not given),inactive,
COc1ccc(C(c2ccc(OC)cc2)C(Cl)(Cl)Cl)cc1,inactive,
